Results from PubChem BioAssay (NCATS).
Values joined by “and” are separate entries in the source; they are usually repeats but may differ in a detail not shown here. Equal entries are not always repeated. Results filed as inconclusive are left out. Active and inactive are the calls of the source. Unless noted, the call rests on the fitted dose curve; in most records, active means well fitted curve in either direction with a large enough effect (not every such curve was filed as active); inconclusive means small, poorly fitted or top-dose-only effect, or another doubt; inactive means flat fitted curve, though single readings scatter.

Assays:
[1] = AP1 Signaling Pathway (AID 357); conditions: ME-180 (cervical carcinoma) AP-1-bla reporter, EGF-induced, beta-lactamase ratio, 5 h;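 further: ME-180 reporter cells stimulated with EGF at its EC50 level; on the % scale 0 is the no-effect control and ±100 the full control effect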
Procedure, shortened: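 In this screen, ME-180 cells in Opti-MEM with 0.5% dialyzed FBS received EC50 EGF and compound titrations for 5 h. AP-1 reporter beta-lactamase was detected via CCF4 ratio, giving AC50 for positive and negative modulators.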

[2] = NFAT Signaling Pathway (AID 444); conditions: Jurkat NFAT-bla M1, carbachol, beta-lactamase ratio, 5 h;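 further: carbachol stimulus at about its EC50 of 1 µM final; on the % scale 0 is the no-effect control and ±100 the full control effect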
Procedure, shortened: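 Jurkat cells carrying an NFAT-driven β-lactamase reporter and co-transfected muscarinic M1 receptor were treated with compound plus carbachol (1 uM final, an EC50 level) for 5 h at 37 °C. CCF4 loading followed for 1 h at RT; 460/530 nm ratio gave %activity.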

[3] = biological target: Cytochrome P450 1A2 (Homo sapiens) (UniProt P05177); experiment: p450-cyp1a2 (AID 410; calls by dose curve; further: potency means the concentration at half of the fitted maximal effect;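 on activity change, negative = inhibition: -100% = full effect of reference inhibitor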); conditions: recombinant CYP1A2, luciferin-ME demethylation, luminescence; series mostly up to 57 µM
Procedure, shortened: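 Luminescent demethylation readout: Luciferin-ME (100uM, equal to Km) turned over by 20nM CYP1A2 for 60 min at room temperature after NADPH regeneration addition, following 10 min compound preincubation. Normalization used 57 uM furafylline as full inhibition.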

[4] = Cell Viability - BJ (AID 421; calls by dose curve;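 further: potency means the concentration at half of the fitted maximal effect; cells exposed to compound for 40 hours at 37 °C before readout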); conditions: BJ fibroblast viability, qHTS
Procedure, shortened: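 Normal human BJ foreskin fibroblasts, 1500/well in complete medium, treated 40 hr at 37 °C. Cellular ATP by CellTiter-Glo luminescence; normalized to DMSO and 100 uM tamoxifen, AC50 from Hill fit.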

[5] = Cell Viability - Jurkat (AID 426;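 active means dose-dependent loss of cell ATP signal giving a full or clear fitted curve, ranked by lower potency value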; further: potency means the concentration at half of the fitted maximal effect); conditions: qHTS
Procedure, shortened: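 Cytotoxicity taken as drop in cellular ATP (CellTiter-Glo luminescence, 20 min room temperature) after 40 hr, 37C treatment of 5000 Jurkat Clone E6-1 cells per well; concentration-response fitted with Hill equation for AC50.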

[6] = Cell Viability - Hek293 (AID 427;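 active means compounds whose dose-response curve shows a full or clear partial loss of cell viability, called from curve shape rather than a numeric limit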;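 further: potency means the concentration at half of the fitted maximal effect; cells exposed to compound for 40 hours at 37 °C before reading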); conditions: qHTS
Procedure, shortened: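 HEK293 cells in complete medium were exposed to compound for 40 hr at 37 °C, then cellular ATP was read by CellTiter-Glo luminescence. Data were normalized to DMSO (basal) and 100 uM tamoxifen (100% inhibition), and AC50 came from Hill fits.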

[7] = Cell Viability - HepG2 (AID 433; calls by dose curve;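 further: potency means the concentration at half of the fitted maximal effect; potency for ATP loss meaning cytotoxicity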); conditions: qHTS
Procedure, shortened: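 Cytotoxicity read as ATP loss (CellTiter-Glo luminescence) after 40 hr compound exposure of HepG2, 1500 cells/well, 37 °C. AC50 by Hill equation; 0% set by DMSO, 100% inhibition by 100 uM tamoxifen.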

[8] = Cell Viability - MRC5 (AID 434; calls by dose curve;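 further: potency means the concentration at half of the fitted maximal effect; potency reflects cytotoxicity seen as loss of intracellular ATP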); conditions: MRC5 lung fibroblast viability, qHTS
Procedure, shortened: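 Decrease in intracellular ATP, quantified by luciferase light output, reflects compound toxicity toward MRC5 cells exposed for 40 hr in complete culture medium. Concentration-response curves, scaled between DMSO and 100 uM tamoxifen, gave AC50 values.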

[9] = Cell Viability - SK-N-SH (AID 435; calls by dose curve; further: potency means the concentration at half of the fitted maximal effect); conditions: SK-N-SH neuroblastoma cell viability qHTS
Procedure, shortened: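 qHTS cytotoxicity: CellTiter-Glo ATP luminescence after 40 h compound exposure of human neuroblastoma SK-N-SH cells at 37 °C. AC50 derived by Hill-equation fitting, with DMSO as basal and 100 uM tamoxifen as full inhibition.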

Cytochrome P450 1A2 (Homo sapiens), sequence (P05177 whole entry, looked up): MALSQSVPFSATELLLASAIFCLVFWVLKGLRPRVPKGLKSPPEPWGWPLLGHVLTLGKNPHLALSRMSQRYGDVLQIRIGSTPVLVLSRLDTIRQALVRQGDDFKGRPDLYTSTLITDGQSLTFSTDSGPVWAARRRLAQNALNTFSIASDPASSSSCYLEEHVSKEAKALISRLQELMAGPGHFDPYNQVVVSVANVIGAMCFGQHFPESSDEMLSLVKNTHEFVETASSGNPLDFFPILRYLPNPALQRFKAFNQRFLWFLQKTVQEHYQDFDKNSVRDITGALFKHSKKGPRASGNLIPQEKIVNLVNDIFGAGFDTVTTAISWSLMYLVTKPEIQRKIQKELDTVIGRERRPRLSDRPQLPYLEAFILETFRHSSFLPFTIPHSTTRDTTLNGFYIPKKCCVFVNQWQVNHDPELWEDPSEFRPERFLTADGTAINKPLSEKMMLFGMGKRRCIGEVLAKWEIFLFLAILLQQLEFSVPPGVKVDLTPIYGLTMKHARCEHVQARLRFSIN

N#Cc1ccc(C(c2ccc(C#N)cc2)n2cncn2)cc1
inactive: activity change, negative = inhibition ([1]; at 17.2 µM (top of the series)) -15.5% | activity change, negative = inhibition ([2]; at 17.2 µM (top of the series)) -8.25%

O=C1CCc2cc(OCCCCc3nnnn3C3CCCCC3)ccc2N1
inactive: activity change, negative = inhibition ([1]; at 17.2 µM (top of the series)) -11% | activity change, negative = inhibition ([1]; at 38 µM (top of the series)) -14.1% | Potency [3] | activity change, negative = inhibition ([2]; at 17.2 µM (top of the series)) -6.28% | activity change, negative = inhibition ([2]; at 38 µM (top of the series)) -9.05%

CC(C[N+](C)(C)C)OC(N)=O (stereo not drawn)
inactive: activity change, negative = inhibition ([1]; at 17.2 µM (top of the series)) 1.75%

Cc1cnc(NC(=O)C2=C(O)c3ccccc3S(=O)(=O)N2C)s1
inactive: activity change, negative = inhibition ([1]; at 17.2 µM (top of the series)) -12.9% | activity change, negative = inhibition ([1]; at 38 µM (top of the series)) 1.25% | activity change, negative = inhibition ([2]; at 17.2 µM (top of the series)) -9.71% | activity change, negative = inhibition ([2]; at 38 µM (top of the series)) 11.3%

NC(N)=NC(=O)c1nc(Cl)c(N)nc1N
inactive: activity change, negative = inhibition ([1]; at 17.2 µM (top of the series)) 2.66% and -5.39% | activity change, negative = inhibition ([1]; at 38 µM (top of the series)) -2.62% | Potency [4] > 92 µM | Potency [5] > 92 µM | Potency [6] > 92 µM | Potency [7] > 92 µM | Potency [8] > 92 µM | Potency [9] > 92 µM | activity change, negative = inhibition ([2]; at 17.2 µM (top of the series)) 8.59% and -17.4% | activity change, negative = inhibition ([2]; at 38 µM (top of the series)) -2.5%
active: Potency [3] 12.6 µM and 6.31 µM

CCCC(CCC)C(=O)O
inactive: activity change, negative = inhibition ([1]; at 38 µM (top of the series)) 10.8% | Potency [3] | Potency [4] > 92 µM | Potency [5] > 92 µM | Potency [6] > 92 µM | Potency [7] > 92 µM | Potency [8] > 92 µM | Potency [9] > 92 µM | activity change, negative = inhibition ([2]; at 38 µM (top of the series)) 4.56%

O=c1[nH]cnc2[nH]ncc12
inactive: activity change, negative = inhibition ([1]; at 38 µM (top of the series)) 2.34% | Potency [3] | Potency [4] > 92 µM | Potency [5] > 92 µM | Potency [6] > 92 µM | Potency [7] > 92 µM | Potency [8] > 92 µM | Potency [9] > 92 µM | activity change, negative = inhibition ([2]; at 38 µM (top of the series)) 5.26%

C[C@]12CCC(=O)C=C1CC[C@@H]1[C@@H]2[C@@H](O)C[C@@]2(C)[C@H]1CC[C@]2(O)C(=O)CO
inactive: activity change, negative = inhibition ([1]; at 17.2 µM (top of the series)) -3.8% | activity change, negative = inhibition ([2]; at 17.2 µM (top of the series)) 18.6%

Nc1ccc(S(=O)(=O)Nc2ccnn2-c2ccccc2)cc1
inactive: activity change, negative = inhibition ([1]; at 17.2 µM (top of the series)) 1.79% | activity change, negative = inhibition ([1]; at 38 µM (top of the series)) 4.55% | Potency [3] | activity change, negative = inhibition ([2]; at 17.2 µM (top of the series)) -4.12% | activity change, negative = inhibition ([2]; at 38 µM (top of the series)) 1.19%

NCCc1ccc(O)c(O)c1
inactive: activity change, negative = inhibition ([1]; at 38 µM (top of the series)) 2.68% | activity change, negative = inhibition ([2]; at 38 µM (top of the series)) 11.4%

COc1ccc2nc(S(=O)Cc3ncc(C)c(OC)c3C)[nH]c2c1 (stereo not drawn)
inactive: activity change, negative = inhibition ([1]; at 17.2 µM (top of the series)) 4.02% and -1.7% | activity change, negative = inhibition ([2]; at 17.2 µM (top of the series)) -26.1% and -10.4%

CC(=O)Oc1ccccc1C(=O)O
inactive: activity change, negative = inhibition ([1]; at 38 µM (top of the series)) 8.53% | Potency [3] | Potency [4] > 92 µM | Potency [5] > 92 µM | Potency [6] > 92 µM | Potency [7] > 92 µM | Potency [8] > 92 µM | Potency [9] > 92 µM | activity change, negative = inhibition ([2]; at 38 µM (top of the series)) 2.25%

CCN(c1ccccc1)c1cc(NC)[n+](C)c(C)n1
active: Potency [3] 31.6 µM

Cc1oncc1C(=O)Nc1ccc(C(F)(F)F)cc1
inactive: activity change, negative = inhibition ([1]; at 17.2 µM (top of the series)) -20.4% and 3.89% | activity change, negative = inhibition ([1]; at 38 µM (top of the series)) -1.93% | activity change, negative = inhibition ([2]; at 17.2 µM (top of the series)) 0.0794% and 7.99% | activity change, negative = inhibition ([2]; at 38 µM (top of the series)) -5.42%
active: Potency [3] 631 nM and 63.1 nM

N=c1nc(N2CCCCC2)cc(N)n1O
inactive: activity change, negative = inhibition ([1]; at 17.2 µM (top of the series)) -4.3% and 1.82% | activity change, negative = inhibition ([1]; at 38 µM (top of the series)) 2.17% | Potency [3] | activity change, negative = inhibition ([2]; at 17.2 µM (top of the series)) -4.8% | activity change, negative = inhibition ([2]; at 38 µM (top of the series)) 7.52%

Cc1ccccc1C(OCCN(C)C)c1ccccc1 (stereo not drawn)
active: activity change, negative = inhibition ([2]; at 17.2 µM (top of the series)) -85.9%
inactive: activity change, negative = inhibition ([1]; at 17.2 µM (top of the series)) 14.6%

Cc1cn[nH]c1
inactive: activity change, negative = inhibition ([1]; at 38 µM (top of the series)) 13.5% | activity change, negative = inhibition ([2]; at 38 µM (top of the series)) -5.73%

NC[C@H](O)c1ccc(O)c(O)c1
inactive: activity change, negative = inhibition ([1]; at 38 µM (top of the series)) -15.3% and -4.21% | activity change, negative = inhibition ([2]; at 38 µM (top of the series)) -7.25% and 5.9%

NC(=O)c1cnccn1
inactive: activity change, negative = inhibition ([1]; at 38 µM (top of the series)) 5.47% | Potency [3] | Potency [4] > 92 µM | Potency [5] > 92 µM | Potency [6] > 92 µM | Potency [7] > 92 µM | Potency [8] > 92 µM | Potency [9] > 92 µM | activity change, negative = inhibition ([2]; at 38 µM (top of the series)) 2.31%

Cc1ccc2c(c1)C(=O)[C@@]1(O)CCN(c3ccccc3)C1=N2
active: Potency [3] 3.98 µM

O=NN(CCCl)C(=O)NCCCl
inactive: activity change, negative = inhibition ([1]; at 38 µM (top of the series)) 3.21% | activity change, negative = inhibition ([2]; at 38 µM (top of the series)) -7.61%

Cn1cnc([N+](=O)[O-])c1Sc1ncnc2nc[nH]c12
inactive: activity change, negative = inhibition ([1]; at 38 µM (top of the series)) 8.24% | Potency [4] > 92 µM | Potency [8] > 92 µM | activity change, negative = inhibition ([2]; at 17.2 µM (top of the series)) 13.3% | activity change, negative = inhibition ([2]; at 38 µM (top of the series)) 19.1%
active: Potency [5] 0.384 µM | Potency [6] 2.04 µM | Potency [9] 0.529 µM

NNCCc1ccccc1
active: Potency [3] 3.16 µM and 1 µM
inactive: activity change, negative = inhibition ([1]; at 17.2 µM (top of the series)) -1.06% | activity change, negative = inhibition ([1]; at 38 µM (top of the series)) 26% | activity change, negative = inhibition ([2]; at 17.2 µM (top of the series)) -10.8% | activity change, negative = inhibition ([2]; at 38 µM (top of the series)) -17.1%
